Screening data (PubChem BioAssay)
In the library only some 10% were active in any assay of this set; here they are far more common.
SARS PLpro yeast-1 – blocks SARS-CoV papain-like protease in a yeast assay; AID 485353; Potency, µM (series often up to 32.9 µM), for inactives: at the top dose activity, positive = growth rescue, actives largely listed as activators; S. cerevisiae expressing SARS-CoV PLpro, growth rescue; actives 0.19% (n = 330,000); calls by dose curve; further: potency means the concentration at half of the fitted maximal effect; 0% is about no effect; nearly all actives have a fitted effect of over 55% in size
Pf growth 48h – inhibits P. falciparum growth in the first generation, 48 h. P. falciparum luciferase growth in erythrocytes, 48 h. AID 504832. actives 5.9% (n = 310,000). Potency, µM (series often up to 28.7 µM), for the others: at the top dose activity change, negative = inhibition, hits mostly inhibitors; further: potency means the concentration at half of the fitted maximal effect; on the % scale 0 is the no-effect control and ±100 the full control effect
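Growth was read as firefly luciferase luminescence after a 48 h, 37 C, 5% CO2 exposure of compounds to reporter-bearing P. falciparum cultures (0.1% parasitemia, 2% hematocrit final) in Albumax-supplemented RPMI 1640.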
Pf growth 96h – P. falciparum growth inhibition at 96 hour, primary screen for plastid delayed-death inhibitors | P. falciparum luciferase reporter growth, 96 h | Potency, µM (series often up to 28.7 µM), for the others: at the top dose activity change, negative = inhibition, most hits filed as inhibitors | actives 6.9% (n = 320,000); further: potency means the concentration at half of the fitted maximal effect; on the % scale 0 is the no-effect control and ±100 the full control effect
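Plates of compound plus infected erythrocytes (2% hematocrit, 0.05% parasitemia final) incubate 96 hours, 37 C, 5% CO2. Detection reagent added; reduced luminescence from the parasites' luciferase reporter flags inhibition.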
NS1 function inh – influenza NS1 inhibition | actives 0.4% (n = 270,000) | Potency, µM (highest dose often 46.1 µM), for inactives: top-dose activity, positive = more growth | AID 2326; calls by dose curve; further: potency means the concentration at half of the fitted maximal effect; actives are rising curves; nearly all actives have a fitted effect of over 50% in size
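A cell-based growth assay was used: compounds that relieve NS1-induced slow growth of budding yeast raise OD600. Assay medium was yeast nitrogen base with ammonium sulphate and -URA supplement, pH 6.0, with 2% galactose.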
SARS PLpro yeast-2 – Validates SARS-CoV PLpro inhibitor hits in yeast; shares compounds with SARS PLpro yeast-1; yeast expressing SARS-CoV PLpro, growth phenotype rescue; calls only; actives 19% (n = 1,000); call rule not given here
* hit, by the source's call; i = inactive; ? = inconclusive; · = not tested or not shown; + = active, no number. Unless noted, the call rests on the fitted dose curve; in most records, active means well fitted inhibition curve with a large enough effect; inconclusive means small, poorly fitted or top-dose-only effect, or another doubt; inactive means no such curve, though single readings can be large or run the other way.

SMILES	SARS PLpro yeast-1	Pf growth 48h	Pf growth 96h	NS1 function inh	SARS PLpro yeast-2
O=C1N/C(=N/O)S/C1=C/c1cccc([N+](=O)[O-])c1	-3%	13%	?	·	·
Cc1cccc(C)c1NC(=O)CN(C)C(=O)C1=COCCO1	-3%	-4%	?	·	·
CNC(=O)Oc1cccc(-c2cn3cc(OC(=O)NC)ccc3n2)c1	11µM*	-77%	?	-38%	+
Cc1cc(C)c(NC(=O)CN2CCN(c3ccccn3)CC2)c(C)c1	8%	-5%	3%	5%	·
Cc1ccccc1NC(=S)NCc1ccc2[nH]c3c(c2c1)CCCC3	-28%	-10%	?	?	·
COc1ccccc1CNC(=S)NCCc1ccccc1	?	12%	1%	-22%	?
NNC(=O)C1CC(O)CN1S(=O)(=O)c1ccc2ccccc2c1 (configuration not stated)	4%	-28%	-11%	·	·
Cc1ccccc1OCC(=O)N1CCN(C(=O)COc2ccccc2C)CC1	2%	2%	17%	2%	·
O=C(Nc1nnc(Cc2ccccc2)s1)Nc1ccccc1F	?	-39%	15µM*	18%	+
O=c1c2ccccc2nc(/C=C/c2cccnc2)n1CCc1ccccc1	-4%	?	?	-44%	·
O=C(CNC(=O)c1ccco1)OC(C(=O)c1ccccc1)c1ccccc1 (configuration not stated)	?	4%	5%	-21%	i
O=C(NS(=O)(=O)N1CCOCC1)C1=C(N2CCCC2)COC1=O	3.5µM*	·	·	·	i
Cc1csc(=O)n1CCC(=O)OCC(=O)NCc1ccc(F)cc1	-1%	10%	15%	·	·
COc1ccccc1C(=O)NCC(=O)OC(C)C(=O)N1CCOCC1 (configuration not stated)	-2%	4%	7%	·	·
CC(C)c1ccc(NC(=O)CN2C(=O)NC3(CCCC3)C2=O)cc1	3.5µM*	17%	33%	18%	i
O=C(Nc1ccc(Br)cc1)c1cccn1-c1ncc(C(F)(F)F)cc1Cl	?	?	?	-40%	i
Cc1noc(C)c1C(=O)Nc1nc(-c2ccc(F)cc2)cs1	?	25%	19%	·	i
O=C(CN1CCCCC1)c1ccc(OC(F)F)cc1	?	7%	-15%	3%	i
CN1C(=O)/C(=C2/C=CC=CN2C)OC1=S	?	-2%	15%	-109%	?
COc1cc(N/N=C/c2ccccc2O)ncn1	8.9µM*	?	?	-5%	?
CC1(c2nnc(Cc3ccccc3)o2)CC(c2ccc(OC(F)(F)F)cc2)=NO1 (configuration not stated)	10µM*	0%	54%	·	i
CC1CCCCC1NC(=O)NC(=O)CCl (configuration not stated)	?	8.3µM*	?	2%	+
Cc1cccc(C)c1NC(=O)NN(C(=O)c1ccccc1)C(C)(C)C	2.5µM*	-15%	4%	-8%	i
CCOC(=O)c1c(SCC(=O)Nc2nccs2)nc(C)c(C)c1C	-3%	48%	?	-2%	·
CC1CC(C)CN(C(=O)COC(=O)COc2ccc(C#N)cc2)C1 (configuration not stated)	1%	·	·	·	·
SMILES	SARS PLpro yeast-1	Pf growth 48h	Pf growth 96h	NS1 function inh	SARS PLpro yeast-2
Cc1ccc(S(=O)(=O)N(C)c2ccc(OC(=O)c3cc(=O)[nH]c4ccccc34)cc2)cc1	2%	·	·	·	·
Cc1nc(/N=C(\N)Nc2ccccc2)nc2ccccc12	-4%	59%	-15%	-9%	·
CC1(c2ccccc2)NC(=O)N(CC(=O)N2CCN(S(=O)(=O)c3ccccc3[N+](=O)[O-])CC2)C1=O (configuration not stated)	-12%	-14%	32%	-11%	·
COc1ccc2c(c1)c(C)cc[n+]2Cc1ccccc1	-3%	?	0%	14%	·
CCOc1ccc(C(=O)Nc2ccc(NC(=O)c3cccs3)cc2)cc1[N+](=O)[O-]	4µM*	26%	61%	6%	+
COc1cc(-c2nnc(SCc3cc(=O)oc4cc(O)c(O)cc34)o2)cc(OC)c1OC	6.3µM*	?	·	5%	i
O=C(Cc1ccc(S(=O)(=O)N2CCOCC2)s1)NNC(=O)c1ccccc1Cl	-3%	-14%	?	·	·
Oc1ccc(/C=N/Nc2cc(N3CCCC3)nc(N3CCCC3)n2)cc1O	?	?	?	?	i
C=NC(C(=O)NC1C(=O)N2C1SC(C)(C)C2C(=O)O)c1ccccc1 (configuration not stated)	·	2%	15%	·	·
CCSc1ccccc1C(=O)N1CCN(c2ccccc2F)CC1	?	?	-4%	-8%	i
CN(CC1CCCO1)S(=O)(=O)c1ccc(C(=O)Nc2ccc(S(N)(=O)=O)cc2)cc1 (configuration not stated)	0.4µM*	-16%	-5%	5%	i
CC(=O)Oc1ccc(-c2cccc(C(=O)OCC(=O)Nc3ccccc3Oc3ccccc3)c2)cc1	?	?	?	4%	+
COc1ccc(CSC(=N)N)cc1[N+](=O)[O-]	-9%	·	2%	3%	·
CCOC(=O)c1cccc(N2C(=O)C3C4C=CC(CC4)C3C2=O)c1 (configuration not stated)	0%	2%	19%	4%	·
Cc1ccc(CN2CCN(/N=C/c3sccc3C)CC2)c(C)c1	11µM*	13%	20%	-10%	i
COC(=O)[C@@]12CCCCN1[C@H](c1ccc(-c3ccc(C(C)=O)cc3)cc1)[C@H]1C(=O)N(C)C(=O)[C@H]12	9%	?	-8%	·	·
CCNC(=S)NN(c1ccccc1)c1ccccc1	14µM*	·	?	2%	+
N#CC1(NC(=O)CSc2nnc(Cc3ccccc3)o2)CCCCC1	4%	-18%	?	·	·
CCCCn1c(N)c(N(CCOC)C(=O)C2CCN(S(=O)(=O)c3ccccc3)CC2)c(=O)[nH]c1=O	-8%	11%	10%	·	·
COCCNC(=S)N/N=C(\C)c1ccc2cc(OC)ccc2c1	8.9µM*	?	?	-1%	i
COc1cc(OC)cc(-c2nc3ccccc3c(=O)n2OC(=O)c2ccccc2C)c1	?	19%	-2%	-1%	+
CC(=O)Nc1ccc(-c2csc(N3CCC(C(N)=O)CC3)n2)cc1	·	?	-5%	·	·
O=C(COC(=O)c1ccc(S(=O)(=O)C(F)F)cc1)NC(=O)NC1CCCCC1	-1%	14%	0%	·	·
